rTrxR1 inhibitor – qHTS Assay for Inhibitors of Mammalian Selenoprotein Thioredoxin Reductase 1 (TrxR1): qHTS; Potency, µM (titrated, usually from 114 µM), inactives show at the highest dose activity change, negative = inhibition, usual class: inhibitors; actives 1% (n = 390,000); recombinant rTrxR1, NADPH fluorescence consumption, selenite substrate; Thioredoxin reductase 1, cytoplasmic (Rattus norvegicus), O89049; also: potency is read from the fitted curve at half-maximal effect; nearly all actives have a fitted effect of over 65% in size
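Rat TrxR1 (90 nM in the dispensed reagent) was pre-reduced with 400 uM NADPH for 5 min at room temperature, then incubated with compound for 15 min. After 400 uM selenite was added, NADPH fluorescence (Ex 340/Em 450 nm) was followed for 8 min.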
Giardia killer – Small Molecules that selectively kill Giardia lamblia: qHTS; Giardia lamblia trophozoite viability; activity change, % at 7.66 µM, hits read low; actives 0.15% (n = 340,000); in the data active = activity change below about -80%;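 also: parasites exposed to compound for two days anaerobically before the ATP read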
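Luminescent ATP signal served as the viability read-out, measured 15-30 min after adding ATP detection reagent to trophozoites that had been incubated with compounds for 48 hrs at 37 deg C anaerobically at 100 cells/well.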
Coupling enz – qHTS Assay for Inhibitors of Fructose-1,6-bisphosphate Aldolase from Giardia Lamblia: Coupling assay counterscreen; actives 0.67% (n = 290,000); activity change, negative = inhibition, % at 58.2 µM, hits read low; coupling enzyme system counterscreen, AmpLite Red fluorescence; AID 2472, 2010; in the data active = activity change below about -30%
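Compounds tested against the coupling enzymes alone at 57.5 uM final; readout was AmpLite Red fluorescence (525/598 nm) after 20 min at RT.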
PI4K2A block – qHTS for small molecular inhibitors of PI4K2A; Phosphatidylinositol 4-kinase type 2-alpha (Homo sapiens), Q9BTU6; purified PI4K2A, ADP-Glo luminescence, 1 h; hits give low values; activity change, negative = inhibition, % at 76.9 µM; actives 0.13% (n = 420,000); AID 1346378, 2018; in the data active = activity change below about -50%;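 also: -100% = wells without enzyme as full effect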
Target sequence (Q9BTU6 whole entry, looked up): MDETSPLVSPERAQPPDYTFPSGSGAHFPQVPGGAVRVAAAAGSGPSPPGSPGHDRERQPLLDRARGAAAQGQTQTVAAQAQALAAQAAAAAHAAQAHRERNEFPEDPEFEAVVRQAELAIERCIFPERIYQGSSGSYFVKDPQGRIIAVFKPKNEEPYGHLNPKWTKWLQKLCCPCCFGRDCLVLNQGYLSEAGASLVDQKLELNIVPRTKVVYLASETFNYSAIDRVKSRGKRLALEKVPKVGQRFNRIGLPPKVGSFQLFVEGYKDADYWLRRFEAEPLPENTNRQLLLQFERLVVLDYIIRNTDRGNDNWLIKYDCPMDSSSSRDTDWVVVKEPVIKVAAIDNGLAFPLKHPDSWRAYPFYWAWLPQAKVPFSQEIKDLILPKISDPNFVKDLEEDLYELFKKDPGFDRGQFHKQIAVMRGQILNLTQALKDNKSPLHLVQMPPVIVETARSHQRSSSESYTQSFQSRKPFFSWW
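PI4K2A activity was measured by ADP-Glo luminescence: enzyme (4 ug/mL stock) and phosphatidylinositol (1.2 mM stock) in Tris pH 7.5/MgCl2/EGTA/Triton X-100 buffer were reacted with ATP (300 microM stock) for one hour at ambient temperature.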
TrxR1 substrate – qHTS Assay for Substrates of Mammalian Selenoprotein Thioredoxin Reductase 1 (TrxR1): qHTS; Thioredoxin reductase 1, cytoplasmic (Rattus norvegicus), O89049; purified TrxR1 substrate turnover, NADPH consumption readout; Potency, µM (top dose mostly 114 µM), for inactives: at the top dose activity change, negative = substrate turnover; actives 0.01% (n = 390,000); AID 588456, 2011; also: potency is read from the fitted curve at half-maximal effect; nearly all actives have a fitted effect of over 50% in size
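Rat TrxR1, dispensed at 90 nM, was prereduced with 400 uM NADPH (final) for 5 min at ~22 deg C, then incubated with compound 15 min before 400 uM selenite. A first-read NADPH fluorescence drop versus no-compound background flagged substrates.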
GALK inh – qHTS Assay for Inhibitors of Human Galactokinase (GALK); Purified GALK, Kinase-Glo residual ATP luminescence; Potency, µM (top dose mostly 57.5 µM), without a hit: top-dose activity change, negative = inhibition, actives largely listed as inhibitors; actives 0.007% (n = 270,000); AID 1868, 2009; also: potency is read from the fitted curve at half-maximal effect
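GALK at 5 nM final was combined with compound, 35 uM ATP and 100 uM galactose in HEPES pH8.0 with MgCl2 and DTT. The reaction ran one hour at room temperature before luminescent ATP detection.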
Numbers without * were called inactive; ? = inconclusive; · = not tested or not shown; [ ] = remark or other dose. Only some compounds are listed: those with a hit (about 1.5% of all), similar ones and a draw of the others. Unless noted, calls follow the shape of the dose curve; as a rule, active = well fitted curve in the direction sought with a large enough effect; inconclusive = small, poorly fitted or top-dose-only effect, or another doubt; inactive = no such curve, though single readings can be large; an effect the other way counts as inactive or inconclusive. Unless noted, % is scaled to controls: 0 for no effect and ±100 for the full control effect.

SMILES	rTrxR1 inhibitor	Giardia killer	Coupling enz	PI4K2A block	TrxR1 substrate	GALK inh
O=C1c2ccccc2-c2onc3ccc(N4CCCC4)c1c23	?	28.1	-49.9*	-17.5	-1.0%	6.4%
O=C(Nc1ccccc1-c1cn2c(CN3CCNCC3)csc2n1)c1cnc2ccccc2n1	-14.5%	·	·	·	-4.9%	·
C=CCCC1CN(Cc2ccco2)S(=O)(=O)c2c(F)cccc2O1 (centres undefined)	39.8µM*	5.8	·	-5.8	-2.6%	·
CSc1nc(-c2ccco2)nn1S(=O)(=O)c1ccccc1	·	·	-0.6	·	·	-0.2%
Cc1cccc(OCC(=O)Nc2cc(C)c(O)c(-c3nc4ccccc4o3)c2)c1	-20.5%	·	·	·	-6.8%	·
CCN(c1ccccc1)S(=O)(=O)c1ccc(Cl)c(NC(=O)COC(=O)c2cc(O)c3ccccc3c2O)c1	·	·	-30.7*	·	·	6.4%
Cc1ccc2c(c1)c1c(c(=O)n(-c3ccccc3C)c(=O)n1CC(=O)NCCC1=CCCCC1)n2C	150.6%	·	·	-5.9	54.9%	·
COCCN(C(=O)CCl)C(C(=O)NC1CCCCC1)c1ccccc1C (centres undefined)	28.2µM*	-3.3	3.0	16.1	3.3%	0.7%
O=C(CCS(=O)(=O)Cc1ccccc1)Nc1ncc([N+](=O)[O-])s1	?	?	3.5	-1.4	-5.3%	-5.7%
Cc1ccc(-c2cc3c(nn2)-c2ccccc2C3=O)cc1	40.1%	-96.7*	-4.9	-63.2*	4.5%	17.4%
c1ccc(-c2cn3c(n2)-c2ccccc2C3)cc1	8.9%	?	-5.4	-51.4*	70.4%	7.4%
CC(Sc1ccsc1[N+](=O)[O-])C(=O)NCc1ccco1 (centres undefined)	20µM*	?	4.2	-6.3	-6.0%	8.1%
Cc1oc(-c2cccs2)nc1CS(=O)CC(=O)NCCc1ccccc1 (centres undefined)	5.62µM*	-5.7	0.4	-2.2	11.4%[57.1 µM]	1.9%
Oc1ccccc1C1Nc2cccc3cccc(c23)N1	-38.9%	-23.8	-34.5*	0.2	10.6%[57.1 µM]	-0.7%
O=C(NCC(c1ccccc1)c1ccccc1)[C@H](Cc1c[nH]c2ccccc12)NC1(C(=O)NC2CCCCC2)CCC1	·	·	·	-3.6	·	·
CCOC(=O)c1c(N)sc(=S)c2c1CCC2	70.8µM*	-13.3	-22.9	-19.6	-14.4%	0.5%
CC(C)c1ccc(NC(=O)CSc2nnc(-c3ccco3)n2C)cc1	·	·	·	2.6	·	·
Cc1ccc(-n2nnc(-c3nccn3C)n2)cc1	1.8%	?	-0.7	-52.5*	-3.9%	-6.1%
COc1ccc(CNC2CCC23CCCCC3)cc1OC (centres undefined)	·	·	·	-1.8	·	·
Cc1nc(N2CCN(C(=O)C3CC3)CC2)c2c3c(sc2n1)CC(C)CC3 (centres undefined)	·	·	·	0.3	·	·
COc1ccc(CCN(Cc2cccs2)S(=O)(=O)c2ccc(F)cc2)cc1OC	·	·	·	1.1	·	·
O=C(COC(=O)c1ccc(Br)o1)Nc1ncc([N+](=O)[O-])s1	-22.6%	?	·	-4.2	-9.4%	·
CC(=O)N1CCc2c(sc3c2c(=O)n(-c2ccccc2)c(=O)n3Cc2cccc(C(F)(F)F)c2)C1	5.5%	·	·	-1.5	-1.7%	·
O=C(CCl)Nc1cccc(S(=O)(=O)NC2=NCCC2)c1	28.2µM*	-2.9	-1.1	5.6	3.9%	-1.9%

Assay outcomes: PubChem BioAssay, National Center for Advancing Translational Sciences (NCATS)
